# A selection: hits, their analogues and other compounds. The true share with any hit is near 1.5%.
# Eya2 phos inh: blocks the phosphatase activity of human Eya2; O00167; Potency, µM (highest dose often 76.9 µM), without a hit: at the highest dose activity, negative = inhibition, most hits filed as inhibitors; recombinant Eya2, OMFP fluorescence dephosphorylation (OMFP is methylfluorescein phosphate); 330,000 compounds, 0.006% hits; also: potency is read from the fitted curve at half-maximal effect; % is scaled to controls: 0 for no effect and ±100 for the full control effect
#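 Eya2 (0.2 uM) preincubated 10 min at ambient with compound, then OMFP substrate added at 50 uM; 10 min reaction in 50 mM HEPES pH 7.5, 50 mM NaCl, 5 uM MgCl2, 0.05% BSA, 1 mM DTT. Fluorescence read at Ex 485/Em 525 nm.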
# Coupling enz: coupling enzyme interference in Giardia aldolase counter-screen | 290,000 compounds, 0.67% hits | coupling enzyme system counterscreen, AmpLite Red fluorescence | activity change, negative = inhibition, % at 58.2 µM, hits read low; in the data active = activity change below about -30%; also: % is scaled to controls: 0 for no effect and ±100 for the full control effect
#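 Counterscreen of the coupled detection system alone, without aldolase: glyceraldehyde-3-phosphate coupling enzymes plus AmpLite Red readout. Compounds at 57.5 uM final, 10 min RT preincubation, 20 min RT reaction, fluorescence 525/598 nm.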
# rTrxR1 inhibitor: rat TrxR1 inhibition; O89049; recombinant rTrxR1, NADPH fluorescence consumption, selenite substrate; Potency, µM (top dose mostly 114 µM), for the others: at the top dose activity change, negative = inhibition, hits mostly inhibitors; 390,000 compounds, 1% hits; AID 588453; also: potency is read from the fitted curve at half-maximal effect; % is scaled to controls: 0 for no effect and ±100 for the full control effect; nearly all actives have a fitted effect of over 65% in size
#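 Rat TrxR1 (90 nM in the dispensed reagent) was pre-reduced with 400 uM NADPH for 5 min at room temperature, then incubated with compound for 15 min. After 400 uM selenite was added, NADPH fluorescence (Ex 340/Em 450 nm) was followed for 8 min.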
# mIDH1 inhibitor: blocks human mutant IDH1 R132H enzyme; IDH1-R132H enzyme, NADPH consumption, diaphorase/resazurin fluorescence; 390,000 compounds, 0.093% hits; Potency, µM (series often up to 76.6 µM), for the others: top-dose activity change, negative = inhibition, usual class: inhibitors; AID 602179; O75874; also: potency is read from the fitted curve at half-maximal effect; % is scaled to controls: 0 for no effect and ±100 for the full control effect; nearly all actives have a fitted effect of over 65% in size
# Target sequence (O75874 whole entry R132H, stated change not applied): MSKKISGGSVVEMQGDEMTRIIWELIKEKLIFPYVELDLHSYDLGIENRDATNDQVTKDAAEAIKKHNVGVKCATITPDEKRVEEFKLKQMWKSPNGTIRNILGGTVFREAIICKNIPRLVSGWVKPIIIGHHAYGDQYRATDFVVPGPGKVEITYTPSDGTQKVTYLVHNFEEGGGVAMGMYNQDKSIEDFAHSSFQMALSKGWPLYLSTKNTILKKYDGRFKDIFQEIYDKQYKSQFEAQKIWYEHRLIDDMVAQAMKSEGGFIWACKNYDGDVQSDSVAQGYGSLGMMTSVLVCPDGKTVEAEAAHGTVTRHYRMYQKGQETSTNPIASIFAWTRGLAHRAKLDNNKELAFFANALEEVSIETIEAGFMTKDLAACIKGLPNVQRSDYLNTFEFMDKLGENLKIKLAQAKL
#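 IDH1-R132H (0.5 ug/mL dispensed) in pH 7.5 Tris buffer was preincubated 30 min with compound, then given a substrate mix of 0.016 mM NADPH and 2 mM alpha-KG for 80 min at room temperature; remaining NADPH was read by diaphorase/resazurin fluorescence.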
# TrxR1 substrate: is turned over as a substrate by rat TrxR1. O89049. purified TrxR1 substrate turnover, NADPH consumption readout. Potency, µM (doses to about 114 µM), without a hit: top-dose activity change, negative = substrate turnover. 390,000 compounds, 0.01% hits; also: potency is read from the fitted curve at half-maximal effect; % is scaled to controls: 0 for no effect and ±100 for the full control effect; nearly all actives have a fitted effect of over 50% in size
#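 Rat TrxR1, dispensed at 90 nM, was prereduced with 400 uM NADPH (final) for 5 min at ~22 deg C, then incubated with compound 15 min before 400 uM selenite. A first-read NADPH fluorescence drop versus no-compound background flagged substrates.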
# Resorufin autofl: autofluorescence interference, mutant IDH1 hit counter-screen. 750 tested, under 10 active. inhibition of signal, % at 51.2 µM. Resorufin detection reagent fluorescence interference, cell-free. AID 623980. shares compounds with mIDH1 inhibitor;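 also: 0% = wells with normal resorufin and full inhibition = wells lacking resorufin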
# WT IDH1 inh: wild-type IDH1 (human) inhibition counterscreen | 750 compounds, 9% hits | AID 623995 | shares compounds with mIDH1 inhibitor | Potency, µM (titrated, usually from 115 µM), for inactives: at the highest dose activity change, negative = inhibition, most hits filed as inhibitors | WT IDH1 enzyme, NADPH diaphorase/resazurin fluorescence;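 also: potency is read from the fitted curve at half-maximal effect; 0% = full WT IDH1 enzyme control and full inhibition = no enzyme wells; nearly all actives have a fitted effect of over 55% in size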
# Target sequence (O75874 whole entry, looked up): as the sequence (O75874 whole entry R132H, stated change not applied) above, with H132R counted along it
# IDH1 R132H conf: inhibits human mutant IDH1 enzyme in cherrypick confirmation; shares compounds with mIDH1 inhibitor; IDH1 R132H enzyme, NADPH diaphorase/resazurin fluorescence; Potency, µM (series often up to 76.6 µM), without a hit: at the top dose activity change, negative = inhibition, hits mostly inhibitors; 750 compounds, 83% hits; AID 624002; also: potency is read from the fitted curve at half-maximal effect; nearly all actives have a fitted effect of over 50% in size
# Starred values were filed as active, the others as inactive; ? = inconclusive; . = no result given; [ ] = remark or other dose. Unless noted, calls follow the shape of the dose curve; as a rule, active = well fitted curve in the direction sought with a large enough effect; inconclusive = small, poorly fitted or top-dose-only effect, or another doubt; inactive = no such curve, though single readings can be large; an effect the other way counts as inactive or inconclusive.
SMILES,Eya2 phos inh,Coupling enz,rTrxR1 inhibitor,mIDH1 inhibitor,TrxR1 substrate,Resorufin autofl,WT IDH1 inh,IDH1 R132H conf
COc1ccc2[nH]c(CCc3nc4c(OC)c(OC)ccc4[nH]3)nc2c1OC,.,.,-106%,.,853%,.,.,.
CCOc1ccccc1N(C(=O)c1snc(C(N)=O)c1N)C(C(=O)NC1CCCC1)c1ccco1 (centres undefined),28%,1,-8%,?,10%,3,2%,40µM*
O=S(=O)(c1ccccc1)N1CCN(c2nc(-c3ccc(F)cc3)nc3cc(Cl)ccc23)CC1,.,.,30%,.,5%[0.457 µM],.,.,.
Cc1cccc(/C=N/Nc2cc(N3CCOCC3)nc(N3CCOCC3)n2)c1,-4%,-2,-13%,?,-16%,-1,-5%,13µM*
CC(C)C(=O)Nc1ccc(N2CCN(c3ccc(F)cc3)CC2)cc1,2%,6,11%[57.1 µM],10%,2%[57.1 µM],.,.,.
CCOc1ccc2c(c1)C(NC(C)=O)C(=O)N2CCN1CCOCC1 (centres undefined),-29%,1,10%,29µM*,7%,3,79µM*,25µM*
CCN(CC)CCNC(=O)c1cn(CC)c2cc(N3CCN(C(=O)c4ccco4)CC3)c(F)cc2c1=O,-23%,-1,13%,2%,46%,.,.,.
Nc1c(Br)cc(/C=C/c2ccnc3ccccc23)cc1Br,.,.,-9%,.,4%,.,.,.
COC(=O)[C@H]1O[C@@H](c2cc(OC)c(C)c(OC)c2O)[C@H](C)[C@@H](O)[C@H]1C,.,-3,.,.,.,.,.,.
CC(C)(CCCCCCCCCCC(C)(C)CC(=O)O)CC(=O)O,.,13,.,.,.,.,.,.
N#Cc1ccc(S(=O)(=O)N2CCN(c3nc(-c4cccs4)nc4ccccc34)CC2)cc1,.,.,16%,.,18%,.,.,.
C=C1NN(C)C(=O)N1c1ccc(OC)cc1,.,.,24%,.,10%[0.0914 µM],.,.,.
COc1ccc(C2c3c(-c4cc(Cl)c(C)cc4O)n[nH]c3C(=O)N2Cc2cccnc2)cc1OC (centres undefined),13%,7,2%,?,0%,8,5%,28µM*
CCCCN(CCCC)c1ccc(Cn2ccc3ccccc32)cc1,.,.,0%,.,7%,.,.,.
CCc1cccc(NC(=O)COC(=O)c2ccccc2OCc2ccccc2Br)c1,.,.,39%,.,10%,.,.,.
Nc1c(N=Nc2ccc([N+](=O)[O-])cc2)c(S(=O)(=O)O)cc2cc(S(=O)(=O)O)c(/C=C/c3ccccc3)c(O)c12,.,.,19%,.,-15%,.,.,.
CCCOc1ccc(C2C(C(=O)c3ccc(C)o3)=C(O)C(=O)N2Cc2ccco2)cc1OCC (centres undefined),-8%,4,?,52µM*,-16%,-1,6%,?
COc1ccc(C2C=C(c3ccccc3)Nc3nc(NC(=O)c4ccc(C)cc4)nn32)cc1 (centres undefined),.,.,19%,-7%,5%,.,.,.
